Hits are enriched below; roughly 0.84% of the tested compounds scored in any of these assays.
PPARg SRC2 recr: promotes SRC-2 coactivator recruitment by human PPARgamma; AID 1032; P37231; 200,000 compounds, 0.34% hits; PPARgamma LBD-SRC-2 recruitment, biochemical; activation, % at 8 µM
Target sequence (P37231 whole entry, looked up, the tested form may be a part): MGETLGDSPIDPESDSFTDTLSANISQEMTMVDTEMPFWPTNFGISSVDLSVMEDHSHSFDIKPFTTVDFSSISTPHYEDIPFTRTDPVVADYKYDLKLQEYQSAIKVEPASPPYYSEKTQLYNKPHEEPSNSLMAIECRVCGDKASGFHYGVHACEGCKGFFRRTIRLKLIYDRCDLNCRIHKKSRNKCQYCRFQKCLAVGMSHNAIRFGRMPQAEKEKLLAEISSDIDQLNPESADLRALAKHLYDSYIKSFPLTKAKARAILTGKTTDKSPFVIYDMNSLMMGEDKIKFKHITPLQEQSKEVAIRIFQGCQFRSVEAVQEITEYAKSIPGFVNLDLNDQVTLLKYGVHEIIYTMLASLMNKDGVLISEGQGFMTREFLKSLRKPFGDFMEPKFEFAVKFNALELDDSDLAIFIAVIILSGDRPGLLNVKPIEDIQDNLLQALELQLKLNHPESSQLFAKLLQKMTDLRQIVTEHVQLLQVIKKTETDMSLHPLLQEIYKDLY
TR-FRET SRC-2 ct: counter-screen for PPARgamma SRC-2 recruitment agonists: TR-FRET artefact. 200,000 compounds, 0.4% hits. TR-FRET ratio at 8 µM. hits give high values; in the data active means TR-FRET ratio above about 2000
PPARg SRC-3 ag: PPARgamma-driven SRC-3 recruitment agonism | P37231 | biochemical PPARgamma/SRC-3 coactivator recruitment assay | activation, % at 8 µM | 200,000 compounds, 0.26% hits; in the data active means activation above about 23%
SRC3 TRFRET art: TR-FRET artefact, counter-screen to PPARgamma/SRC-3 agonist assay; PPARgamma/SRC-3 format; hits give high values; TR-FRET ratio at 8 µM; 99,000 compounds, 0.39% hits; in the data active means TR-FRET ratio above about 2000
SRC1 TRFRET art: flags TR-FRET format artefacts in PPARgamma SRC-1 recruitment agonist screen | 99,000 compounds, 0.34% hits | TR-FRET ratio at 8 µM | AID 1051 | TR-FRET detection artefact counter-screen, emission ratio; hits give high values; in the data active means TR-FRET ratio above about 2300
PPARg SRC-1 ag: agonists of human PPARgamma SRC-1 coactivator recruitment | P37231 | PPARgamma-SRC-1 coactivator recruitment biochemical assay | activation, % at 8 µM | 200,000 compounds, 0.41% hits; in the data active means activation above about 19%
PPARg SRC2 conf: human PPARgamma SRC-2 recruitment agonism, confirmation; shares compounds with PPARg SRC-3 ag; biochemical SRC-2 recruitment by PPARgamma; activation, % at 8 µM; 790 compounds, 52% hits
PPARg SRC1 ag: confirmation of agonists of SRC-1 recruitment by human PPARgamma; shares compounds with PPARg SRC-3 ag; PPARgamma–SRC-1 coactivator recruitment biochemical assay; activation, % at 8 µM; 790 compounds, 43% hits; in the data active means activation above about 20%
PPARg SRC3 conf: confirmation of agonists of SRC-3 recruitment by human PPARgamma. shares compounds with PPARg SRC-3 ag. activation, % at 8 µM. biochemical PPARgamma-SRC-3 coactivator recruitment, agonist mode. 790 compounds, 29% hits; in the data active means activation above about 24%
Hits are given with their value; 0 = inactive; - = no result given. Unless noted, no stated cut-off is given here; in the data, active means activation above about 22%; inactive means the rest.

SMILES	PPARg SRC2 recr	TR-FRET SRC-2 ct	PPARg SRC-3 ag	SRC3 TRFRET art	SRC1 TRFRET art	PPARg SRC-1 ag	PPARg SRC2 conf	PPARg SRC1 ag	PPARg SRC3 conf
CSc1c(SCc2ccccc2)cnn(-c2ccccc2)c1=O	27	0	0	2060	2714	24	50	36	33
COc1ccc2c(Cl)c(C(=O)NN)sc2c1	0	0	0	-	-	0	-	-	-
Cc1ccc(S(=O)(=O)NCC(=O)OCC(=O)c2ccc(Br)s2)cc1	55	0	66	-	-	36	51	32	35
CN1C(=O)/C(=C/C=C2\SCCN2C)N(C)C1=S	0	0	0	0	0	23	0	0	0
CC(=O)CSc1ncnc2c1oc1ccccc12	114.2	5487	218.7	-	-	135.2	65.3	43.4	43.5
CC(Sc1nc(N2CCCCC2)c2c(c1C#N)CCCC2)C(=O)O (stereo not given)	30	0	0	-	-	19	25	0	0
CCOc1ccc(C2C(C#N)=C(N)SC(N)=C2C#N)c(OCC)c1	0	0	0	-	-	27	0	0	0
Cn1c(=O)cc(SCC(=O)NCC2CCCO2)c2ccccc21 (stereo not given)	49	2686	78	-	-	45	35	23	0
CN(C)c1ccc(/C=C/C=C2/SC(=S)N(c3ccccc3)C2=O)cc1	0	0	0	-	-	20	30	21	0
O=C(NCCc1c[nH]c2ccccc12)C(=O)NCC1OCCCN1S(=O)(=O)c1cc(F)ccc1F (stereo not given)	0	0	0	0	0	0	-	-	-
Cc1ccnc(NC(=O)CSc2cc(=O)n(C)c3ccccc23)c1	75.0	3578	95.9	-	-	74.5	41.6	23.3	27.5
COCCCn1c(=S)[nH]c2sc3c(c2c1=O)CCCS3	44	2732	36	2497	3194	43	57	40	38
COc1ccccc1C1CC(c2ccccc2)=NN1C(=S)Nc1ccccc1 (stereo not given)	37	2595	23	2517	3073	43	70	51	44
Cc1cc(NC(=O)CSc2nncc(=O)n2N)no1	0	0	0	0	0	0	-	-	-
COc1cccc(NC(=S)NN=C2CCCCCC2)c1	0	0	0	0	0	0	-	-	-
Cc1ccc(C)c(SCC(=O)NCc2ccco2)c1	0	0	0	-	-	0	-	-	-
O=C1C2C(C(=O)N1/N=C/c1ccc(N3CCCCC3)o1)C1C=CC2C12CC2 (stereo not given)	0	0	0	0	0	0	-	-	-
CCCCSc1cnn(-c2ccccc2)c(=O)c1SCCCC	28	1992	45	-	-	24	40	24	26
COC(=O)Cc1c(C)c2c(O)cc(C)cc2oc1=O	29.7	2058	35.3	-	-	20.0	27.2	20.6	0
C=CCn1c(-c2cc(Cl)ccc2OC)n[nH]c1=S	26	0	0	-	-	19	30	22	0
C=CCNC(=S)Nc1cccc(N)c1	0	0	0	0	0	0	-	-	-
O=C(O)c1cnn(-c2ccccc2)c1-n1cccc1	0	0	0	-	-	0	-	-	-
Cc1ccc(NS(=O)(=O)c2cc(C(=O)NCCSc3ccc(C)cc3)ccc2C)cc1	0	0	0	-	-	20	0	0	0
Cc1nc2ncccn2c1-c1csc(Nc2ccc(N(C)C)cc2)n1	24	0	0	0	0	0	0	0	0
Cc1ccc(S(=O)(=O)N(CC(=O)Nc2ccccc2C(=O)O)c2ccccc2)cc1	0	0	0	0	0	0	-	-	-
SMILES	PPARg SRC2 recr	TR-FRET SRC-2 ct	PPARg SRC-3 ag	SRC3 TRFRET art	SRC1 TRFRET art	PPARg SRC-1 ag	PPARg SRC2 conf	PPARg SRC1 ag	PPARg SRC3 conf
CCOC(=O)C1=C(CN2CCN(CCC#N)CC2)NC(=O)NC1c1ccc2c(c1)OCO2 (stereo not given)	0	0	0	0	0	0	-	-	-
Cc1ccc(S(=O)(=O)NCc2ccc(C(=O)NCCN(Cc3ccccc3)C(C)C)cc2)cc1	0	0	0	0	0	0	-	-	-
Cc1ccc(OS(=O)(=O)c2cn(C)c(=O)n(C)c2=O)cc1C	0	0	0	0	0	0	-	-	-
CC(C)(C)c1ccc(OCCCC(=O)N2CCOCC2)cc1	0	0	0	0	0	0	-	-	-
CC1=C(C)CC(C(=O)Nc2ccc(C(=O)N3CCOCC3)cc2)C(C(=O)O)C1 (stereo not given)	0	0	0	0	0	0	-	-	-
NS(=O)(=O)c1ccc(N/C=C\C(=O)c2ccc(F)cc2)cc1	0	0	0	0	0	0	-	-	-
CCOC(=O)C1=C(C)OC(N)=C(C#N)C1c1cc(C)sc1C (stereo not given)	0	0	0	-	-	0	-	-	-
O=C(CSc1nnc(COc2cccc3cccnc23)o1)N1CCc2ccccc21	0	0	0	-	-	20	0	0	0
Cc1ccc(NC(=S)N(CCCN2CCOCC2)Cc2cccnc2)cc1C	0	0	0	0	0	0	-	-	-
COc1cnn(-c2ccccc2)c(=O)c1SCc1ccc(Cl)cc1Cl	0	0	0	-	-	0	-	-	-
COC(=O)CN(C#N)c1nc(NC(C)C)nc(NC(C)C)n1	0	0	0	0	0	0	-	-	-
Oc1c(Br)cc(Br)cc1C=NCc1ccccc1	0	0	0	0	0	0	-	-	-
Cc1ccc(CSC2=Nc3ccccc3C3=NC(=O)CN23)cc1	0	0	0	0	0	0	-	-	-
COc1ccc(C2=NN(C(N)=S)C(c3ccccc3)C2)cc1 (stereo not given)	53	2602	29	3054	3172	57	59	48	41
CC(=O)Nc1c(C)ccc(CNC(=O)COc2cc(C)ccc2C)c1C	0	0	0	0	0	0	-	-	-
Cc1ccc(S(=O)(=O)N2CCN(c3ccccc3)CC2)cc1C(N)=O	0	0	0	0	0	0	-	-	-
COc1cccc(OC)c1C(=O)Nc1nnc(-c2cccs2)s1	28	0	0	2204	2546	31	27	21	0
Cc1ccnc(SCC(=O)Nc2sc3c(c2C#N)CCC(C(C)(C)C)C3)n1 (stereo not given)	0	0	0	-	-	0	-	-	-
Cc1[nH]c(=S)c(C#N)c2c1CCCC2	0	0	0	0	0	0	-	-	-
O=C1CCC(=O)N1c1ccc(-c2nc3ccccc3s2)cc1	25	0	0	0	0	28	0	0	0
CSc1cnn(Cc2ccccc2)c(=O)c1SCc1ccccc1	30	0	24	0	2367	0	85	61	57
Cc1onc(-c2ccccc2Cl)c1C(=O)Nc1ccc(F)c(F)c1	0	0	0	-	-	0	-	-	-
CCn1c(=O)cc(SCC(=O)Nc2cccnc2)c2ccccc21	45	2082	27	-	-	19	31	20	0
CCN(Cc1ccccc1)C(=O)COC(=O)Cn1cnc2ccccc21	0	0	0	0	0	0	-	-	-

High-throughput results as filed in PubChem.
